Data taken from PubChem BioAssay (NCATS).
Records with an inconclusive call do not appear. Calls of active or inactive are those of the source. Calls come from the whole dose curve; as a rule, active = well fitted inhibition curve with a large enough effect; inconclusive = small, poorly fitted or top-dose-only effect; inactive = flat fitted curve, though single readings scatter.

The compounds below were run against Glutathione peroxidase 1 (Homo sapiens) (UniProt P07203) (assay: Primary qHTS Assay for Inhibitors of Recombinant Selenoprotein Glutathione Peroxidase 1 (GPX1) (AID 1845191)). Settings: recombinant GPX1, GR-coupled NADPH fluorescence, 15 min; series mostly up to 48.8 µM; activity, negative = inhibition: at the top concentration.
Chain of Glutathione peroxidase 1 (Homo sapiens) (P07203 whole entry, looked up): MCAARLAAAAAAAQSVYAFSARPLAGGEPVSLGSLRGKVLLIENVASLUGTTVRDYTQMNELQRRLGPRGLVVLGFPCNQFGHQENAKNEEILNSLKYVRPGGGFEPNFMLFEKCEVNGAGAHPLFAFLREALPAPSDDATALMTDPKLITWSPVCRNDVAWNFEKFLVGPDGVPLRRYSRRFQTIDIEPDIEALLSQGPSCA
Procedure, shortened: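 Recombinant GPX1 (10 nM final) was preincubated with compound for 30 min at room temperature, then reacted with 1 mM GSH, 0.5 mM CHP, 0.5 mM NADPH and 100 nM glutathione reductase; NADPH fluorescence (340/450 nm) was read at 0 and 15 min.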
% is set by controls: 0 for no effect and ±100 for the full control effect.
Note: nearly all actives have a fitted effect of over 65% in size.

Row | SMILES | outcome | activity, negative = inhibition | Potency
1 | C=CC(=O)Nc1ccc2ncnc(Nc3cccc(Br)c3)c2c1 | inactive |  | 
2 | O=C(NCCCc1ccccc1)c1cccc(-c2cc(O)c3ncccc3c2)c1 | inactive |  | 
3 | CCNC(=O)C#Cc1ccc2c(C(=Nc3ccc(CN(C)C)cc3)c3ccccc3)c(O)[nH]c2c1 |  | -2.13% [at 27.7 µM] (inactive) | 
4 | COc1ccccc1OCCNCC(O)CCOc1cccc2[nH]c3ccccc3c12 (stereo unspecified) | inactive |  | 
5 | Cc1nnc(C[C@@H]2C=C(c3ccc(Cl)cc3)c3ccccc3-n3c(C)nnc32)o1 | inactive |  | 
6 | COc1ccc(CCc2nc3c(C)c(-c4c(C)noc4C)c(C)cc3n2CCN2CCOCC2)cc1 | inactive |  | 
7 | C[C@]12CC[C@@H]3c4ccc(O)c(O)c4CC[C@H]3[C@@H]1CCC2=O | inactive |  | 
8 | CC12CCC3C1C(c1c(cc(O)c(C(=O)c4ccccc4)c1O)O2)C3(C)C (stereo unspecified) | inactive [at 27.7 µM] |  | 
9 | C=C1C(=O)OC2/C=C(/C)C3=CC(=O)C(C)(CC(OC(=O)/C(C)=C/COC(C)=O)C12)O3 (stereo unspecified) |  | -6.9% [at 27.7 µM] (inactive) | 
10 | Cc1c[nH]c2ncnc(N3CCC(CN)(C(=O)Nc4cccc(OC(=O)N(C)C)c4)CC3)c12 | inactive |  | 
11 | C=C1C(OC2OC(CO)C(O)C(O)C2O)CC2C(C)(C)C(O)CCC2(C)C1CC/C(C)=C\COC(=O)CC(=O)O (stereo unspecified) |  | 1.98% [at 15.3 µM] (inactive) | 
12 | CC(=O)OC/C(=C/C(=O)O)CC[C@@H]1C(C=O)=CC[C@@H]2C(C)(C)CCC[C@@]12C |  | -12% [at 27.7 µM] (inactive) | 
13 | Cc1sc2c(c1C)C(c1ccc(Cl)cc1)=N[C@H](CC(=O)NCCCCNC(=O)COc1cccc3c1C(=O)N([C@H]1CCC(=O)NC1=O)C3=O)c1nnc(C)n1-2 |  | -32.6% (inactive) | 
14 | CC(C)(O)C(=O)N1CCN(c2ccc(C(F)(F)F)c(C3=C(c4c[nH]c5ccccc45)C(=O)NC3=O)c2)CC1 | inactive |  | 
15 | CCOC(=O)c1cnc2ccc(-c3cncc(NS(=O)(=O)c4ccccc4)c3)cn12 |  |  | inactive
16 | Fc1ccc2c(CCNCc3cccc(OCC(F)(F)C(F)F)c3)c[nH]c2c1 | inactive |  | 
17 | CC(C)c1cc2c(N3CCN(C4=NCC(C)(C)S4)CC3)ncnc2s1 |  | 2.36% (inactive) | 
18 | Clc1ccc(Cn2c(Cc3ccccc3)nc3ccccc32)cc1 |  | -9.79% (inactive) | 
19 | O=C(NCCCNc1nc(Nc2cccc(CN3CCOCC3)c2)ncc1C1CC1)C1CCC1 | inactive |  | 

Row | SMILES | outcome | activity, negative = inhibition | Potency
20 | Cc1c(OCc2cccc(-c3ccc(C(=O)O)cc3)c2)cc2c(c1C)C(=O)C(C1CCCC1)C2 (stereo unspecified) |  | -33% (inactive) | 
21 | N#Cc1ccc(COC[C@H]2O[C@@H](n3c(NCc4ccc(Cl)c(Cl)c4)nc4c(N)ncnc43)[C@H](O)[C@@H]2O)cc1 |  |  | inactive
22 | O=C(c1ccccc1)c1c(O)cc(O)cc1O[C@@H]1O[C@H](CO)[C@@H](O)[C@H](O)[C@H]1O |  | -11.4% [at 27.7 µM] (inactive) | 
23 | CCOC(=O)N1CCC(CN(Cc2ccc(Cl)cc2)Cc2ccc([N+](=O)[O-])s2)C1 (stereo unspecified) | inactive |  | 
24 | C=CC(=O)Nc1cccc(Nc2nc(Nc3ccc(OCCOC)cc3)ncc2F)c1 | inactive |  | 
25 | Nc1ncnc2c1c(-c1ccc(Oc3ccccc3)cc1)nn2[C@@H]1CCCNC1 |  | -15.9% (inactive) | 
26 | CCC(=C(c1ccc(OCCN2CCCC2)cc1)c1ccc(OCCN2CCCC2)cc1)c1ccccc1 | inactive |  | 
27 | Cc1[nH]c(/C=C2\C(=O)Nc3ccc(S(=O)(=O)N(C)c4cccc(Cl)c4)cc32)c(C)c1C(=O)N1CCN(C)CC1 |  |  | inactive
28 | COc1c2c(c(C)c3c1C(=O)OC3)O[C@@]1(C)C[C@@H](OC(C)=O)[C@]34O[C@](OC)(CC[C@]3(C)[C@H]1C2)OC4(C)C | inactive [at 27.7 µM] |  | 
29 | COc1ccc(NC(=O)c2ccc(-c3ccc(C(=N)N)cc3C)cc2)cc1N1CCN(C)CC1 |  | 4.76% (inactive) | 
30 | COc1ccc(CCN(C)CCCOc2nsc(-c3ccccc3)n2)cc1OC | inactive |  | 
31 | CC1(C)CC[C@]2(C(=O)O[C@@H]3O[C@H](CO)[C@@H](O)[C@H](O)[C@H]3O)CC[C@]3(C)C(=CCC4[C@@]5(C)CC[C@H](O[C@@H]6O[C@H](C(=O)O)[C@H](O)[C@H](O)[C@H]6O)C(C)(C)C5CC[C@]43C)[C@@H]2C1 (stereo partly specified) |  | -18.7% [at 15.3 µM] (inactive) | 
32 | Cc1cc(NC(=O)c2cccc(NC(=O)/C=C/CN(C)C)c2)ccc1Nc1nccc(-c2cccnc2)n1 |  | -14.9% (inactive) | 
33 | CC(C)(O)c1ccc2c(c1)ncn2-c1cccc(-c2ccccc2C#N)c1 |  | -10.9% (inactive) | 
34 | O=S1(=O)CCN(Cc2cc(NCC3CCOCC3)c3[nH]c(-c4ccccc4)cc3c2)CC1 | inactive |  | 
35 | CCC(=O)N1CCOc2c(cc(-c3ccc(OC)c(OC)c3)cc2OC[C@H]2CCCN(C)C2)C1 |  | -26.1% (inactive) | 
36 | CN(C)CC1CCn2c(c(C3=C(c4cn(C)c5ccccc45)C(=O)NC3=O)c3ccccc32)C1 (stereo unspecified) |  | -8.78% (inactive) | 
37 | COC(=O)CC1OC(C)C2=C(O)c3c(O)cccc3C(=O)C23OC13 (stereo unspecified) |  | -8.77% [at 27.7 µM] (inactive) | 
38 | COc1cc2ncnc(Nc3cccc(I)c3)c2cc1OC | inactive |  | 

What follows are compounds tested against Phospholipid hydroperoxide glutathione peroxidase GPX4 (Homo sapiens) (UniProt P36969) (assay: Primary qHTS Assay for Inhibitors of Recombinant Selenoprotein Glutathione Peroxidase 4 (GPX4) (AID 1845192)). Settings: recombinant GPX4, GR-coupled NADPH fluorescence, 15 min; series mostly up to 50 µM; activity change, negative = inhibition: at the top concentration.
Chain of Phospholipid hydroperoxide glutathione peroxidase GPX4 (Homo sapiens) (P36969 whole entry, looked up): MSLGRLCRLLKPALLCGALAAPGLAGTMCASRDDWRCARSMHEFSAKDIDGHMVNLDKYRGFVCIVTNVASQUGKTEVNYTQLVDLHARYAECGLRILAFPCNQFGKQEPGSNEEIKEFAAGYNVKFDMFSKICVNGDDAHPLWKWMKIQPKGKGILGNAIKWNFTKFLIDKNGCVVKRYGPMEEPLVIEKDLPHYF
Procedure, shortened: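 GR-coupled readout: 100 nM GR, 1 mM GSH, 0.5 mM NADPH; NADPH fluorescence (ex 340/em 450 nm) read at t=0 and after 15 min RT. GPX4 200 nM, preincubated 30 min with compound; substrate 0.5 mM CHP.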

Row | SMILES | activity change, negative = inhibition | outcome | Potency
39 | C=CC(=O)Nc1ccc2ncnc(Nc3cccc(Br)c3)c2c1 | -2.29% (inactive) |  | 
40 | O=C(NCCCc1ccccc1)c1cccc(-c2cc(O)c3ncccc3c2)c1 |  | inactive | 
41 | CCNC(=O)C#Cc1ccc2c(C(=Nc3ccc(CN(C)C)cc3)c3ccccc3)c(O)[nH]c2c1 | -11.6% [at 27.8 µM] (inactive) |  | 
42 | COc1ccccc1OCCNCC(O)CCOc1cccc2[nH]c3ccccc3c12 (stereo unspecified) | 0.981% (inactive) |  | 
43 | Cc1nnc(C[C@@H]2C=C(c3ccc(Cl)cc3)c3ccccc3-n3c(C)nnc32)o1 | -1.21% (inactive) |  | 
44 | COc1ccc(CCc2nc3c(C)c(-c4c(C)noc4C)c(C)cc3n2CCN2CCOCC2)cc1 |  | inactive | 
45 | C[C@]12CC[C@@H]3c4ccc(O)c(O)c4CC[C@H]3[C@@H]1CCC2=O | -18.7% (inactive) |  | 
46 | CC12CCC3C1C(c1c(cc(O)c(C(=O)c4ccccc4)c1O)O2)C3(C)C (stereo unspecified) | -5.83% [at 27.8 µM] (inactive) |  | 
47 | C=C1C(=O)OC2/C=C(/C)C3=CC(=O)C(C)(CC(OC(=O)/C(C)=C/COC(C)=O)C12)O3 (stereo unspecified) |  | inactive [at 27.8 µM] | 
48 | Cc1c[nH]c2ncnc(N3CCC(CN)(C(=O)Nc4cccc(OC(=O)N(C)C)c4)CC3)c12 |  |  | inactive
49 | C=C1C(OC2OC(CO)C(O)C(O)C2O)CC2C(C)(C)C(O)CCC2(C)C1CC/C(C)=C\COC(=O)CC(=O)O (stereo unspecified) | 4.51% [at 15.3 µM] (inactive) |  | 
50 | CC(=O)OC/C(=C/C(=O)O)CC[C@@H]1C(C=O)=CC[C@@H]2C(C)(C)CCC[C@@]12C | -6.8% [at 27.8 µM] (inactive) |  | 
51 | Cc1sc2c(c1C)C(c1ccc(Cl)cc1)=N[C@H](CC(=O)NCCCCNC(=O)COc1cccc3c1C(=O)N([C@H]1CCC(=O)NC1=O)C3=O)c1nnc(C)n1-2 | -14% (inactive) |  | 
52 | CC(C)(O)C(=O)N1CCN(c2ccc(C(F)(F)F)c(C3=C(c4c[nH]c5ccccc45)C(=O)NC3=O)c2)CC1 | -8.95% (inactive) |  | 
53 | CCOC(=O)c1cnc2ccc(-c3cncc(NS(=O)(=O)c4ccccc4)c3)cn12 | -0.368% (inactive) |  | 
54 | Fc1ccc2c(CCNCc3cccc(OCC(F)(F)C(F)F)c3)c[nH]c2c1 | 6.19% (inactive) |  | 
55 | CC(C)c1cc2c(N3CCN(C4=NCC(C)(C)S4)CC3)ncnc2s1 | -4.34% (inactive) |  | 
56 | Clc1ccc(Cn2c(Cc3ccccc3)nc3ccccc32)cc1 | -10.9% (inactive) |  | 
57 | O=C(NCCCNc1nc(Nc2cccc(CN3CCOCC3)c2)ncc1C1CC1)C1CCC1 | -4.76% (inactive) |  | 

Row | SMILES | activity change, negative = inhibition | outcome | Potency
58 | Cc1c(OCc2cccc(-c3ccc(C(=O)O)cc3)c2)cc2c(c1C)C(=O)C(C1CCCC1)C2 (stereo unspecified) | -0.234% (inactive) |  | 
59 | N#Cc1ccc(COC[C@H]2O[C@@H](n3c(NCc4ccc(Cl)c(Cl)c4)nc4c(N)ncnc43)[C@H](O)[C@@H]2O)cc1 |  |  | inactive
60 | O=C(c1ccccc1)c1c(O)cc(O)cc1O[C@@H]1O[C@H](CO)[C@@H](O)[C@H](O)[C@H]1O | 1.48% [at 27.8 µM] (inactive) |  | 
61 | CCOC(=O)N1CCC(CN(Cc2ccc(Cl)cc2)Cc2ccc([N+](=O)[O-])s2)C1 (stereo unspecified) | -9.14% (inactive) |  | 
62 | C=CC(=O)Nc1cccc(Nc2nc(Nc3ccc(OCCOC)cc3)ncc2F)c1 | 4.52% (inactive) |  | 
63 | Nc1ncnc2c1c(-c1ccc(Oc3ccccc3)cc1)nn2[C@@H]1CCCNC1 | -8.67% (inactive) |  | 
64 | CCC(=C(c1ccc(OCCN2CCCC2)cc1)c1ccc(OCCN2CCCC2)cc1)c1ccccc1 | 1.45% (inactive) |  | 
65 | Cc1[nH]c(/C=C2\C(=O)Nc3ccc(S(=O)(=O)N(C)c4cccc(Cl)c4)cc32)c(C)c1C(=O)N1CCN(C)CC1 | -6.42% (inactive) |  | 
66 | COc1c2c(c(C)c3c1C(=O)OC3)O[C@@]1(C)C[C@@H](OC(C)=O)[C@]34O[C@](OC)(CC[C@]3(C)[C@H]1C2)OC4(C)C | -9.72% [at 27.8 µM] (inactive) |  | 
67 | COc1ccc(NC(=O)c2ccc(-c3ccc(C(=N)N)cc3C)cc2)cc1N1CCN(C)CC1 | 13.7% (inactive) |  | 
68 | COc1ccc(CCN(C)CCCOc2nsc(-c3ccccc3)n2)cc1OC | 6.51% (inactive) |  | 
69 | CC1(C)CC[C@]2(C(=O)O[C@@H]3O[C@H](CO)[C@@H](O)[C@H](O)[C@H]3O)CC[C@]3(C)C(=CCC4[C@@]5(C)CC[C@H](O[C@@H]6O[C@H](C(=O)O)[C@H](O)[C@H](O)[C@H]6O)C(C)(C)C5CC[C@]43C)[C@@H]2C1 (stereo partly specified) | -23.8% [at 15.3 µM] (inactive) |  | 
70 | Cc1cc(NC(=O)c2cccc(NC(=O)/C=C/CN(C)C)c2)ccc1Nc1nccc(-c2cccnc2)n1 | 1.49% (inactive) |  | 
71 | CC(C)(O)c1ccc2c(c1)ncn2-c1cccc(-c2ccccc2C#N)c1 | -8.05% (inactive) |  | 
72 | O=S1(=O)CCN(Cc2cc(NCC3CCOCC3)c3[nH]c(-c4ccccc4)cc3c2)CC1 | -3.35% (inactive) |  | 
73 | CCC(=O)N1CCOc2c(cc(-c3ccc(OC)c(OC)c3)cc2OC[C@H]2CCCN(C)C2)C1 | 1.58% (inactive) |  | 
74 | CN(C)CC1CCn2c(c(C3=C(c4cn(C)c5ccccc45)C(=O)NC3=O)c3ccccc32)C1 (stereo unspecified) | -1.37% (inactive) |  | 
75 | COC(=O)CC1OC(C)C2=C(O)c3c(O)cccc3C(=O)C23OC13 (stereo unspecified) | 4.22% [at 27.8 µM] (inactive) |  | 
76 | COc1cc2ncnc(Nc3cccc(I)c3)c2cc1OC | 1% (inactive) |  | 
